PubChem BioAssay (NCATS)
Records with an inconclusive call do not appear. The source made the active and inactive calls. Unless noted, calls follow the shape of the dose curve; as a rule, active = well fitted curve in the direction sought with a large enough effect; inconclusive = small, poorly fitted or top-dose-only effect, or another doubt; inactive = no such curve, though single readings can be large; an effect the other way counts as inactive or inconclusive.

Columns and labels:
[1] = qHTS to identify inhibitors of the type 1 interferon - major histocompatibility complex class I in skeletal muscle: primary screen against the NCATS Mechanism Interrogation Plate v5.0 (MIPE) Libary (AID 1347411); also: nearly all actives have a fitted effect of over 65% in size;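 as to activity change, negative = inhibition: plate controls were vehicle for no effect and reference inhibitor for full effect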
Procedure, shortened: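 Luminescence from HiBiT-tagged endogenous HLA-B*08:01 served as the MHC class I read-out. CRISPR-engineered C25cl48 human myoblasts received 4.0 ng/ml IFN-beta plus compound for 24 hrs, with an 11-point, 1:3 series topping at 46 uM final.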

[2] = Primary qHTS for inhibitors of nuclear receptor binding SET domain protein 2 (NSD2) in an isogenic RCH-ACV NSD2 p.E1099K mutant (9B) (AID 1645876); also: nearly all actives have a fitted effect of over 70% in size
[3] = Primary qHTS for inhibitors of nuclear receptor binding SET domain protein 2 (NSD2) in an RCH-ACV wild type WT cells (2C) (AID 1645877); also: nearly all actives have a fitted effect of over 70% in size
[4] = target: Glutathione peroxidase 1 (Homo sapiens) (UniProt P07203); experiment: Primary qHTS Assay for Inhibitors of Recombinant Selenoprotein Glutathione Peroxidase 1 (GPX1) (AID 1845191); also: nearly all actives have a fitted effect of over 65% in size
Glutathione peroxidase 1 (Homo sapiens), sequence (P07203 whole entry, looked up): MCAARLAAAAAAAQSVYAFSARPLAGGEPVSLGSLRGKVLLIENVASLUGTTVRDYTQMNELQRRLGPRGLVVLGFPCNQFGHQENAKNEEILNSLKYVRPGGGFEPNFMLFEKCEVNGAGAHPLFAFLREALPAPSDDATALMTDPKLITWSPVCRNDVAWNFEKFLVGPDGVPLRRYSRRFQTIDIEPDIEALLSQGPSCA
Procedure, shortened: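 Recombinant GPX1 (10 nM final) was preincubated with compound for 30 min at room temperature, then reacted with 1 mM GSH, 0.5 mM CHP, 0.5 mM NADPH and 100 nM glutathione reductase; NADPH fluorescence (340/450 nm) was read at 0 and 15 min.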

[5] = target: Phospholipid hydroperoxide glutathione peroxidase GPX4 (Homo sapiens) (UniProt P36969); experiment: Primary qHTS Assay for Inhibitors of Recombinant Selenoprotein Glutathione Peroxidase 4 (GPX4) (AID 1845192); conditions: outcome: dose series up to 50 µM unless noted; also: nearly all actives have a fitted effect of over 65% in size; as to activity change, negative = inhibition: % is scaled to controls: 0 for no effect and ±100 for the full control effect
Phospholipid hydroperoxide glutathione peroxidase GPX4 (Homo sapiens), sequence (P36969 whole entry, looked up): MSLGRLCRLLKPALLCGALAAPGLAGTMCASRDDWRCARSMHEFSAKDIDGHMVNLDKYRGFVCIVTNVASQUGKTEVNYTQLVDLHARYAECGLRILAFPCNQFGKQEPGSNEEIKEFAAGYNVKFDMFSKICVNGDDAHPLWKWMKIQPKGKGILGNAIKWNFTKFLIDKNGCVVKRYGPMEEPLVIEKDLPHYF
Procedure, shortened: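 GR-coupled readout: 100 nM GR, 1 mM GSH, 0.5 mM NADPH; NADPH fluorescence (ex 340/em 450 nm) read at t=0 and after 15 min RT. GPX4 200 nM, preincubated 30 min with compound; substrate 0.5 mM CHP.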

[6] = qHTS drug screen for cell cycle checkpoint inhibitors in PARPi-resistant BRCA-mutant ovarian cancer cell lines. (AID 1963452; calls by dose curve); conditions: PEO1/OlaR viability, CellTiter-Glo luminescence, 96 h; for Z-AUC: stronger effect = lower value
Procedure, shortened: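 PEO1, PEO4 and PEO1/OlaR ovarian cancer cells, 600 per well, exposed 96 h at 37C to a dilution series. Viability read by CellTiter-Glo luminescence, normalized to DMSO and empty wells; activity summarized as Z-AUC.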

[7] = qHTS assay to identify inhibitors of the type 1 interferon - major histocompatibility complex class I in skeletal muscle: Counter screen cell viability and HiBit confirmation (AID 1347412); conditions: iHSKM muscle cells + IFN-b, HiBiT or CellTiter-Glo, 24 h; for activity change, negative = inhibition: at 45.9 µM (top of the series); as to activity change, negative = inhibition: % is scaled to controls: 0 for no effect and ±100 for the full control effect; as to all read-outs here: nearly all actives have a fitted effect of over 60% in size
Procedure, shortened: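 Human myoblast knock-in line, 4.0 ng/ml IFN-beta stimulation, 24 h compound treatment. Endpoints: HiBiT lytic luminescence (HLA-B level) and CellTiter Glo (ATP). Dosing 12 concentrations, 3-fold steps, 46 uM highest final.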

[8] = measured here: PEO1 parental Z-AUC
Potency is read from the fitted curve at half-maximal effect.

SMILES	Potency [1]	Potency [2]	Potency [3]	Potency [4]	Potency [5]	Z-AUC [6]	Z-AUC [6, 8]	Z-AUC ([6]; measured here: PEO4 Z-AUC)	Potency ([7]; HiBiT)	activity change, negative = inhibition ([7]; Viability)	activity change, negative = inhibition ([7]; HiBiT)	Potency [6]	Potency ([7]; Viability)
C[C@@H]1CC(=O)Nc2cccc(-c3cnn(C(C)(C)C)c3)c2N1	inactive	6.61 µM (active)	5.9 µM (active)	inactive	inactive	-0.505 (inactive)	-0.577	-0.924					
Cc1ccc(NC(=O)c2ccc3c(c2)OCCO3)cc1NC(=O)c1ccc2nc(OCCN3CCCC3)ccc2c1	0.286 µM (active)	0.0574 µM (active)	0.0456 µM (active)	inactive	inactive	-1.99 (inactive)	-1.87	-2.21	0.557 µM (active)	-19.9% (inactive)			
Cc1ccc(NC(=O)NCc2ccc3c(c2)CN(C2CCC(=O)NC2=O)C3=O)cc1Cl (stereo not given)	0.0147 µM (active)	0.0015 µM (active)	0.0012 µM (active)	inactive	inactive	-3.37 (inactive)	-3.53	-3.45	0.0079 µM (active)	-11.6% (inactive)			
Cc1c[nH]c2nc(Nc3ccc(N4CCN(C)CC4)c(F)c3)nc(-c3cccc(CC#N)c3)c12	2.34 µM (active)	0.525 µM (active)	0.332 µM (active)	inactive	inactive	-0.269 (inactive)	-0.34	-0.115	1.76 µM (active)				
C[C@@H]1C[C@H](N)C[C@H](c2ccncc2NC(=O)c2ccc(F)c(-c3c(F)cccc3F)n2)C1	26.2 µM (active)	14.8 µM (active)	11.8 µM (active)	inactive	inactive	-0.973 (inactive)	-0.644	-0.817		-19.6% (inactive)	-24.5% (inactive)		
Cc1[nH]c(/C=C2\C(=O)Nc3ccc(S(=O)(=O)Cc4c(Cl)cccc4Cl)cc32)c(C)c1C(=O)N1CCC[C@@H]1CN1CCCC1	5.23 µM (active)	6.61 µM (active)	5.25 µM (active)		inactive	0.541 (inactive)	0.565	0.0929	22.2 µM (active)				
CNc1nc(-c2ccc3c(N)n[nH]c3c2)cc(N2C[C@@H](C(=O)NC3CCCCC3)CC[C@H]2C)n1	13.1 µM (active)	0.525 µM (active)	0.833 µM (active)	inactive	inactive	-1.31 (inactive)	0.449	-0.0883	31.3 µM (active)				
CN(C)CCN1C(=O)c2cccc3cc(NC(N)=O)cc(c23)C1=O	7.39 µM (active)	2.35 µM (active)	1.86 µM (active)	inactive	inactive	-0.63 (inactive)	-1.2	-1.08	17.6 µM (active)	-14% (inactive)			
CO[C@H]1/C=C\C=C(\C)C(=O)NC2=CC(=O)C(NCCN(C)C)=C(C[C@@H](C)C[C@H](OC)[C@H](O)[C@@H](C)/C=C(/C)[C@@H]1OC(N)=O)C2=O	0.0466 µM (active)	0.332 µM (active)	0.235 µM (active)	inactive	inactive		-2.33	-1.76	0.0176 µM (active)			219 nM (active)	
C=C1C(=O)O[C@@H]2[C@H]3C(C)=CC[C@@]34O[C@@]4(C)CC[C@@H]12	16.5 µM (active)	5.25 µM (active)	4.68 µM (active)	inactive	inactive	0.243 (inactive)	0.182	0.342	12.5 µM (active)	49.2% (inactive)			
Fc1cccc(-n2cnc3c(NCc4nc5c(F)c(F)ccc5[nH]4)nc(N4CCOCC4)nc32)c1	0.523 µM (active)	0.166 µM (active)	0.166 µM (active)		inactive	-1.76 (inactive)	-2.45	-2.33	0.442 µM (active)	-14.7% (inactive)			
CN(C)C[C@@H]1CCn2cc(c3ccccc32)C2=C(C(=O)NC2=O)c2cn(c3ccccc23)CCO1	4.66 µM (active)	7.42 µM (active)	6.61 µM (active)	inactive	inactive	0.756 (inactive)	0.389	0.797	27.9 µM (active)				
Cc1ccc(-n2c(C)cc(-c3nnc4n3CCCCC4)c2C)cc1	inactive	18.6 µM (active)	18.6 µM (active)	inactive	inactive	1.28 (inactive)	1.19	1.13					
CCc1cnn2c(NCc3ccc[n+]([O-])c3)cc(N3CCCC[C@H]3CCO)nc12	0.0052 µM (active)	0.0372 µM (active)	0.0372 µM (active)	inactive	inactive		-2.15	-1.73		5.42% (inactive)		245 nM (active)	
C[C@@]12C(=O)OC(=O)[C@]1(C)[C@H]1CC[C@@H]2O1	5.87 µM (active)	6.61 µM (active)	4.68 µM (active)	inactive	inactive	0.0424 (inactive)	0.505	0.28	27.9 µM (active)				14 µM (active)
Cc1cc(-n2c(=O)ccc3cnc4[nH]ccc4c32)ccc1F	4.15 µM (active)	18.6 µM (active)		inactive	inactive	-0.465 (inactive)	0.0709	0.281	3.52 µM (active)	5.99% (inactive)			
COC1CCC(N2C(=O)CNc3ncc(-c4ccc(C(C)(C)O)nc4)nc32)CC1 (stereo not given)	13.1 µM (active)	3.72 µM (active)	3.72 µM (active)	4.59 µM (active)	3.21 µM (active)	1.16 (inactive)	0.788	0.864	11.1 µM (active)	-5.62% (inactive)			
COc1ccc(-n2cnc3cc(C(=O)N4CCCCC4)ccc32)cc1	inactive	inactive	inactive	inactive	inactive	0.871 (inactive)	0.696	0.92					
